Pol III holo inh – DNA polymerase III holoenzyme inhibition | 71,000 tested, 0.25% active | Potency, µM (series often up to 57.1 µM), without a hit: at the highest dose activity change, negative = inhibition | AID 603 | reconstituted DNA polymerase III holoenzyme replication, biochemical; also: potency is read from the fitted curve at half-maximal effect; % is scaled to controls: 0 for no effect and ±100 for the full control effect
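Reconstituted *E. coli* holoenzyme (0.35 nM Pol III, 1 nM beta, 154 nM SSB, 2 nM primase) was preincubated with compound for 15 min at RT. Synthesis on 1.4 nM ssM13Gori ran 35 min, then was stopped with PicoGreen/EDTA and read as dsDNA fluorescence.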
ERK AVP block – inhibitors of vasopressin-stimulated ERK signaling pathway; 72,000 tested, 0.99% active; HEK293-V1b, vasopressin-stimulated pERK AlphaScreen; Potency, µM (top dose mostly 57.5 µM), for inactives: at the highest dose activity, negative = inhibition, most hits filed as inhibitors; also: potency is read from the fitted curve at half-maximal effect; % is scaled to controls: 0 for no effect and ±100 for the full control effect; nearly all actives have a fitted effect of over 55% in size
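HEK293 cells stably expressing V1b receptor, preincubated 30 min at 37 °C with compound, then stimulated 5 min with 25 nM vasopressin. Phospho-ERK by AlphaScreen SureFire after 5 h RT; normalized to DMSO and vasopressin; AC50 by Hill fit.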
15-hLO inh – 15-hLO (ALOX15) enzyme inhibition; P16050; purified 15hLO-1, xylenol orange hydroperoxide absorbance; Potency, µM (doses to about 57.1 µM), without a hit: top-dose activity change, negative = inhibition, usual class: inhibitors; 74,000 tested, 1.4% active; also: potency is read from the fitted curve at half-maximal effect; % is scaled to controls: 0 for no effect and ±100 for the full control effect; nearly all actives have a fitted effect of over 55% in size
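Quantitative HTS in 25 mM Hepes pH 7.5 containing 0.01% Triton X-100: human 15hLO-1 at 40 nM, arachidonic acid at 50 uM, 6 min turnover. Product quantified via ferrous oxidation/xylenol orange, 573:405 nm absorbance ratio.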
TsaE inh – displaces an ADP probe from E. coli YjeE (TsaE); Potency, µM; 71,000 tested, 0.05% active; purified YjeE enzyme, qHTS inhibition assay
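Fluorescence polarization of a BODIPY Texas Red–ADP probe (2 uM) bound to purified YjeE (10 uM) was read after 15 min room-temperature incubation with compounds. Loss of polarization marks inhibitors; ADP serves as titrated control.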
BRCT inh red – inhibitors of human BRCA1 BRCT-phosphoprotein interaction (red fluorophore); P38398; BRCT-phosphopeptide binding, red fluorescence polarization; Potency, µM (doses to about 76.9 µM), for the others: top-dose activity change, negative = inhibition, hits mostly inhibitors; 75,000 tested, 0.03% active; also: % is scaled to controls: 0 for no effect and ±100 for the full control effect
Target sequence (P38398 whole entry, looked up): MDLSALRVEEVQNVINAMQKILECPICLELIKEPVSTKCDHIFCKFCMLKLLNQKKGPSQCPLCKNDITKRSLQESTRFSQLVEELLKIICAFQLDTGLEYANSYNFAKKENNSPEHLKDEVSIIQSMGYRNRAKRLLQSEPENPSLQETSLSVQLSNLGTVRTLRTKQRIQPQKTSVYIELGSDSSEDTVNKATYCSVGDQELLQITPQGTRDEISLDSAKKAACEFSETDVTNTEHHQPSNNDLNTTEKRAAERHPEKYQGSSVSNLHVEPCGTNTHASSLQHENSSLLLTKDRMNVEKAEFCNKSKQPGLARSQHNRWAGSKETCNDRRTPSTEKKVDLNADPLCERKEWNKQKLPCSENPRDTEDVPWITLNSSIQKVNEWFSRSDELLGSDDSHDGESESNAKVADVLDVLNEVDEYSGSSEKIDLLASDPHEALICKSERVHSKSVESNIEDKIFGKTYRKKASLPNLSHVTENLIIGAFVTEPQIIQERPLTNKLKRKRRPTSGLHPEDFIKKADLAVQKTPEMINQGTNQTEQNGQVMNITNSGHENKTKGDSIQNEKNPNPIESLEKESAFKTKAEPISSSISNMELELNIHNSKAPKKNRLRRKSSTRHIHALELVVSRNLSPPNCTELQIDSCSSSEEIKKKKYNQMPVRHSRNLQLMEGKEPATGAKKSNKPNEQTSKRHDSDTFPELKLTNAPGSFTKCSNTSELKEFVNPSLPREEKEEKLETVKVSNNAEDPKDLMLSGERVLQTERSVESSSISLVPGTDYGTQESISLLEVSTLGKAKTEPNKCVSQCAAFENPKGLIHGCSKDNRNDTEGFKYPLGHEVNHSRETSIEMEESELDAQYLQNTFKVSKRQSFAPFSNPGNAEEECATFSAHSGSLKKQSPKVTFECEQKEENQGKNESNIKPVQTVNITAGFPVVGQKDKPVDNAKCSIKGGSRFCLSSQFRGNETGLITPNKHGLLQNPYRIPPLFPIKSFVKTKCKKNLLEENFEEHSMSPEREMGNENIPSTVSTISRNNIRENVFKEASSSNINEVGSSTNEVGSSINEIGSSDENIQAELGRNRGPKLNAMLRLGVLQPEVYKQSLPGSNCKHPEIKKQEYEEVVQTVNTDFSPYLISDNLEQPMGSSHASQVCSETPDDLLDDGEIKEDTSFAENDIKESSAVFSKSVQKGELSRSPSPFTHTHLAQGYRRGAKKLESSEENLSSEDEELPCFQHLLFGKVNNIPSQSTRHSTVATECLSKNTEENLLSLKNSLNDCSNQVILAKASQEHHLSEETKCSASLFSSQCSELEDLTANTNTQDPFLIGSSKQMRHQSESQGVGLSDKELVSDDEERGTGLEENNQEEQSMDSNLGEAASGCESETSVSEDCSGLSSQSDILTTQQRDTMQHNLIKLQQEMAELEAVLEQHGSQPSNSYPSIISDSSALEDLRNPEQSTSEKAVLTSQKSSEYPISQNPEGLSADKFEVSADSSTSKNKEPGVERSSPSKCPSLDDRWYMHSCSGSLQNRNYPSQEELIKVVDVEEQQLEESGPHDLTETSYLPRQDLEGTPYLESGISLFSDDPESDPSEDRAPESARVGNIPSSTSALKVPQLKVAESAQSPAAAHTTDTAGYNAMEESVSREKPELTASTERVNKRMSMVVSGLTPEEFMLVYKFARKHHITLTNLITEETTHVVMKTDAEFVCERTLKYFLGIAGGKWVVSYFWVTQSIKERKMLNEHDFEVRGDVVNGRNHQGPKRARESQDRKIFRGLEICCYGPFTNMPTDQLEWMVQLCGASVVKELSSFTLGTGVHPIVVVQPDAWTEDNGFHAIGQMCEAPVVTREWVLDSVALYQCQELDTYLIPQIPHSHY
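Rhodamine-labelled pBACH1 10-mer (100 nM) bound to BRCT domain (100 nM) at pH 7.3; compounds incubated 12 min room temperature, polarization read. Free peptide defines full inhibition; unlabelled decapeptide titrated as control.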
BRCT PPI green – inhibitors of human BRCA1 BRCT-phosphoprotein interaction (green fluorophore); P38398; 75,000 tested, 0.05% active; BRCA1 BRCT-phosphopeptide binding, green fluorescence polarization; AID 875; Potency, µM (top dose mostly 76.9 µM), for inactives: at the highest dose activity change, negative = inhibition, usual class: inhibitors;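 also: potency is read from the fitted curve at half-maximal effect; plate controls were peptide without protein for full effect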
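Compounds were incubated for 12 min at room temperature with a complex of 100 nM fluorescein-tagged pBACH1 decapeptide and 250 nM His-tagged BRCT protein. Buffer was phosphate pH 7.3 with EDTA, DTT and Tween 20. Disruption of binding lowers the polarization signal.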
Numbers without * were called inactive; i = inactive; ? = inconclusive; · = no result given; [ ] = dose if it differs, or a comment. This is a sample that favours compounds with a hit; in the whole collection about 2.4% have one here. Calls follow the shape of the dose curve; as a rule, active = well fitted curve in the direction sought with a large enough effect; inconclusive = small, poorly fitted or top-dose-only effect, or another doubt; inactive = no such curve, though single readings can be large; an effect the other way counts as inactive or inconclusive.

SMILES	Pol III holo inh	ERK AVP block	15-hLO inh	TsaE inh	BRCT inh red	BRCT PPI green
c1ccc(SC(Sc2ccccc2)c2ccc3c(c2)OCO3)cc1	-13%[11.4 µM]	40%[11.5 µM]	4%[11.4 µM]	i	0%[15.4 µM]	-1%[15.4 µM]
COC(=O)c1ccc(O)c(Sc2cc(C(=O)OC)ccc2O)c1	3%	-27%	16µM*	i	-3%	0%
CCn1c(C(=O)N2CCCC(C(=O)NCCCc3ccccc3)C2)cc2sccc21 (centres undefined)	-2%	16µM*	-30%	i	0%	-1%
CCn1c(CNc2nc(-c3ccccc3)cs2)nnc1SCC(=O)NCc1ccco1	0%	3%	-9%	i	0%	-1%
O=C(O)/C=C\c1c2ccc(=O)c(O)c-2oc2c(O)c(O)ccc12	0.1µM*	?	1.6µM*	?	?	6.3µM*
CCCCc1ccc(-c2nc(N)n[nH]2)cc1	-7%	-10%	11%	i	-1%	0%
Cc1cccc(N(CC(=O)NCc2ccc3c(c2)OCO3)C(=O)CCC(=O)Nc2ccccn2)c1	-2%	?	-10%	i	0%	-3%
CSc1nc(-c2ccco2)nn1S(=O)(=O)c1ccccc1	1%	-15%	-13%	i	0%	1%
COc1ccccc1N1C(=O)CC(Nc2ccc(N3CCOCC3)cc2)C1=O (centres undefined)	-7%	?	13µM*	i	0%	-3%
CN1CCN(c2ncc3nc(-c4ccc(F)cc4)c(=O)n(Cc4cccs4)c3n2)CC1	-5%	20µM*	-4%	i	-1%	-2%
COc1ccc(S(=O)(=O)N2CCCC(C(=O)NCc3ccco3)C2)cc1Cl (centres undefined)	-4%	12%	-4%	i	-1%	-4%
[O-][N+]1=c2ccc(Nc3ccccc3)cc2=NC12CCCCC2	-10%	?	3.2µM*	i	0%	-5%
Cc1cnc(C(=O)Nc2ccccc2-c2nnn(CC(=O)NC3CCCC3)n2)cn1	-9%	75%	-1%	i	-1%	-3%
Cc1cnc(CNc2ccnc(-c3ccccc3C)n2)cn1	-5%	-15%	8%	i	0%	-1%
Cc1cc(=O)n2[nH]c(C)c(-c3ccccc3)c2n1	0%	8%	11%	i	0%	-1%
O=C(Cn1ncn2c(cc3ccccc32)c1=O)NCCC1=CCCCC1	-8%	-11%	16µM*	i	-2%	3%
Cc1noc(C)c1C(=O)Nc1nc(C23CC4CC(CC(C4)C2)C3)cs1	-28%	20µM*	-28%	i	0%	1%
C[C@@]12C=CC(=O)C=C1CC[C@H]1[C@H]3CC[C@](O)(C(=O)CO)[C@]3(C)CC(=O)[C@@H]12	-5%[25.6 µM]	6%[25.7 µM]	11%[25.6 µM]	i	1%[34.4 µM]	1%[34.4 µM]
CCOC(=O)C1CCN(CC(=O)Nc2c(C(=O)OC)[nH]c3ccc(Cl)cc23)CC1	-5%	25µM*	-6%	i	0%	-2%
Nc1ccc(N=Nc2c(S(=O)(=O)O)cc3ccccc3c2S(=O)(=O)O)cc1	-8%[11.4 µM]	2%[11.5 µM]	8%[11.4 µM]	i	-1%[15.4 µM]	-4%[15.4 µM]
COc1cccc(C(=O)N2CCN(C(=O)c3cccc(F)c3)CC2)c1	-4%	-6%	7%	i	-1%	-1%
CCCn1c(NC(=O)c2cccc(S(=O)(=O)N3CCCC3)c2)nc2ccccc21	2%	?	0%	i	-2%	1%
N#Cc1ccc(OCc2nnc(SCC(=O)N3CCCc4ccccc43)n2-c2ccccc2)cc1	-9%	5%	2.5µM*	i	0%	-1%
